From PubChem BioAssay (Tox21)
Records with an inconclusive call do not appear. Calls of active or inactive are those of the source. Unless noted, calls come from the whole dose curve; as a rule, active = well fitted curve in the direction sought with a large enough effect in the repeat runs; inconclusive = weak or mixed curves; inactive = no such curve, though single readings can be large; an effect the other way counts as inactive or inconclusive.

Key:
[1] = qHTS assay to identify small molecule agonists of H2AX (AID 1224845; active = well fitted activation curve with a large enough effect in the signal ratio in the repeat runs, not every such curve was filed as active; the % refers to the signal ratio)
Procedure, shortened: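 Wild-type CHO-K1 cells, plated overnight, exposed 3hr at 37C to 15 concentrations (0.76% DMSO final). Lysed, then HTRF anti-pH2AX (S139) cryptate and anti-H2AX-d2 antibodies, 24 hr room temperature; 665/620 nm emission read.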

[2] = qHTS assay to identify small molecule agonists of the hypoxia (HIF-1) signaling pathway (AID 1224846; active = well fitted activation curve with a large enough effect in the signal ratio in the repeat runs, not every such curve was filed as active; the % refers to the signal ratio)
Procedure, shortened: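 HRE-bla ME-180 beta-lactamase reporter cells in medium with 0.5% dialyzed FBS, pre-incubated 5 h then exposed to compounds 17 h at 37C, 5% CO2; reporter induction read with CCF4-AM FRET substrate.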

[3] = qHTS assay to identify small molecule agonists of H2AX - cell viability counter screen (AID 1224847; calls by dose curve; note: top concentration of the series differs between compounds; nearly all actives have a fitted effect of over 30% in size)
Procedure, shortened: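 Counter-screen for viability: CellTiter-Glo ATP luminescence read after 3 h compound treatment (15-point titration, 0.76% DMSO final) of CHO-K1 cells at 37C, with 30 min room-temperature reagent incubation.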

[4] = qHTS RealTime-Glo MT Cell Viability Assay in HepG2 cells - 24 hour (AID 1224867); note: nearly all actives have a fitted effect of over 50% in size
Procedure, shortened: (§1)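 Luminescence read-out: viable HepG2 cells reduce a prosubstrate to a NanoLuc substrate, giving a signal proportional to live cell number. Reads taken at 0, 8, 16, 24, 32 and 40 h of compound exposure at 37 C.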

[5] = qHTS RealTime-Glo MT Cell Viability Assay in HEK293 cells - 32 hour (AID 1224868); note: top concentration of the series differs between compounds; nearly all actives have a fitted effect of over 50% in size
Procedure, shortened: (§2)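 Nonlytic real-time viability readout: viable cells convert prosubstrate to NanoLuc substrate, giving luminescence proportional to live cell number. HEK293, 600 cells/well, compound added after 5 h, continuous culture at 37 C.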

[6] = A CellTox Green Cytotoxicity Assay to monitor cytotoxicity in HEK293 cells - 0 hour (AID 1224869); note: nearly all actives have a fitted effect of over 50% in size
Procedure, shortened: (§3)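 HEK293 cells, 600/well, were preincubated 5 hours and then exposed to compounds at 37 C for up to 40 hours. A cell-impermeant cyanine dye staining dead-cell DNA was read by fluorescence at 0, 8, 16, 24, 32 and 40 h time points.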

[7] = qHTS RealTime-Glo MT Cell Viability Assay in HepG2 cells - 40 hour (AID 1224870); note: nearly all actives have a fitted effect of over 50% in size
Procedure, shortened: (§4)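 HepG2 cells (600/well) mixed with RealTime-Glo MT reagent, settled 5 h at 37 C/5% CO2 before compound addition. Nonlytic NanoLuc luminescence from viable-cell prosubstrate reduction read repeatedly during 40 h treatment at 37 C.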

[8] = qHTS RealTime-Glo MT Cell Viability Assay in HEK293 cells - 16 hour (AID 1224872)
Procedure, shortened: as §2

[9] = qHTS RealTime-Glo MT Cell Viability Assay in HepG2 cells - 8 hour (AID 1224873); note: nearly all actives have a fitted effect of over 55% in size
Procedure, shortened: as §4

[10] = qHTS RealTime-Glo MT Cell Viability Assay in HEK293 cells - 40 hour (AID 1224874); settings: RealTime-Glo luminescence; max response: stronger effect = lower value; note: nearly all actives have a fitted effect of over 50% in size
Procedure, shortened: (§5)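 600 cells/well were plated with the nonlytic NanoLuc/prosubstrate reagent, pre-incubated 5 h, then given 23 nL of compound in DMSO. Incubation at 37 C for 40 h, with luminescence from viable-cell-reduced substrate read repeatedly from 0 h.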

[11] = A CellTox Green Cytotoxicity Assay to monitor cytotoxicity in HepG2 cells - 16 hour (AID 1224876); note: nearly all actives have a fitted effect of over 45% in size
Procedure, shortened: (§6)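 HepG2 cells, 600/well, preincubated 5 h with CellTox Green dye, then exposed to Tox21 compounds in DMSO at 37 C for up to 40 h. Dead-cell DNA fluorescence read at the indicated time point.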

[12] = A CellTox Green Cytotoxicity Assay to monitor cytotoxicity in HepG2 cells - 40 hour (AID 1224879); note: nearly all actives have a fitted effect of over 40% in size
Procedure, shortened: as §6

[13] = qHTS RealTime-Glo MT Cell Viability Assay in HEK293 cells - 0 hour (AID 1224880); note: top concentration of the series differs between compounds; nearly all actives have a fitted effect of over 45% in size
Procedure, shortened: as §5

[14] = A CellTox Green Cytotoxicity Assay to monitor cytotoxicity in HepG2 cells - 24 hour (AID 1224878); note: nearly all actives have a fitted effect of over 45% in size
Procedure, shortened: as §6

[15] = A CellTox Green Cytotoxicity Assay to monitor cytotoxicity in HEK293 cells - 40 hour (AID 1224871); note: nearly all actives have a fitted effect of over 45% in size
Procedure, shortened: as §3

[16] = A CellTox Green Cytotoxicity Assay to monitor cytotoxicity in HEK293 cells - 24 hour (AID 1224875)
Procedure, shortened: as §3

[17] = qHTS RealTime-Glo MT Cell Viability Assay in HepG2 cells - 32 hour (AID 1224877); note: nearly all actives have a fitted effect of over 55% in size
Procedure, shortened: as §1

[18] = A CellTox Green Cytotoxicity Assay to monitor cytotoxicity in HEK293 cells - 32 hour (AID 1224881); note: nearly all actives have a fitted effect of over 40% in size
Procedure, shortened: as §3
% is set by controls: 0 for no effect and ±100 for the full control effect.

C/C=C/C(=O)CC
inactive: activation (H2AX phosphorylation) [1] -0.233% [at 31.6 µM] | activation [2] -0.782% [at 15.8 µM] | activity change, negative = cytotoxicity [3] 0.284% [at 31.6 µM] | activity change, negative = cytotoxicity [4] 0.602% [at 15.8 µM] | activity change, negative = cytotoxic [5] 1.19% [at 15.8 µM] | cytotoxicity [6] 1.29% [at 15.8 µM] | activity change, negative = cytotoxic [7] 1.82% [at 15.8 µM] | activity change, negative = cytotoxicity [8] 1.69% [at 15.8 µM] | viability change, negative = cytotoxic [9] 1.2% [at 15.8 µM] | max response [10] 4.11% | cytotoxicity increase [11] -0.573% [at 15.8 µM] | cytotoxicity increase [12] -0.322% [at 15.8 µM] | activity change, negative = cytotoxicity [13] 9.44% [at 15.8 µM]

CCCCC
inactive: Potency [1] | Potency [2] | Potency [3] | Potency [4] | Potency [5] | Potency [7] | Potency [9] | max response [10] 0.575% | Potency [11] | Potency [14] | Potency [12] | Potency [13]

CC(C)(CO)[N+](=O)[O-]
inactive: Potency [1] | Potency [2] | Potency [3] | Potency [4] | Potency [5] | Potency [6] | Potency [7] | Potency [15] | Potency [8] | Potency [9] | max response [10] 3.49% | Potency [16] | Potency [11] | Potency [17] | Potency [12] | Potency [13] | Potency [18]

CN(C)CCN(Cc1ccsc1)c1ccccn1
inactive: Potency [1] | Potency [2] | Potency [3] | Potency [4] | Potency [5] | Potency [6] | Potency [7] | Potency [15] | Potency [8] | Potency [9] | max response [10] 1.6% | Potency [16] | Potency [11] | Potency [17] | Potency [14] | Potency [12] | Potency [13] | Potency [18]

CC1CCC(=O)C1=O (stereo unspecified)
inactive: Potency [1] | Potency [2] | Potency [3] | Potency [4] | Potency [6] | Potency [7] | Potency [15] | Potency [8] | Potency [9] | max response [10] 3.01% | Potency [16] | Potency [11] | Potency [17] | Potency [14] | Potency [12] | Potency [13] | Potency [18]

Cc1[nH]c(C)c(Cl)c(=O)c1Cl
inactive: activation (H2AX phosphorylation) [1] 1.85% [at 31.6 µM] | activation [2] -0.25% [at 15.8 µM] | activity change, negative = cytotoxicity [3] -0.294% [at 31.6 µM] | activity change, negative = cytotoxicity [4] 3.53% [at 15.8 µM] | activity change, negative = cytotoxic [5] -20.8% [at 15.8 µM] | cytotoxicity [6] 2.83% [at 15.8 µM] | activity change, negative = cytotoxic [7] 1.26% [at 15.8 µM] | cytotoxicity increase [15] -3.34% [at 15.8 µM] | activity change, negative = cytotoxicity [8] -23.6% [at 15.8 µM] | viability change, negative = cytotoxic [9] 0.139% [at 15.8 µM] | max response [10] -19.8% | activity change [16] -5.28% [at 15.8 µM, stronger effect = higher value] | cytotoxicity increase [11] -3.96% [at 15.8 µM] | activity change, negative = cytotoxic [17] 3.22% [at 15.8 µM] | cytotoxicity [14] -5.69% [at 15.8 µM] | cytotoxicity increase [12] -5.76% [at 15.8 µM] | cytotoxicity increase [18] -3.98% [at 15.8 µM]

O=C1OC(=O)C2C3C=CC(C3)C12 (stereo unspecified)
inactive: Potency [1] | Potency [2] | Potency [3] | Potency [4] | Potency [5] | Potency [6] | Potency [7] | Potency [15] | Potency [8] | Potency [9] | max response [10] 12.9% | Potency [16] | Potency [11] | Potency [17] | Potency [14] | Potency [12] | Potency [13]

O=C1OC(CN2CCOCC2)CN1/N=C/c1ccc([N+](=O)[O-])o1 (stereo unspecified)
inactive: Potency [1] | Potency [2] | Potency [3] | Potency [4] | Potency [5] | Potency [6] | Potency [7] | Potency [15] | Potency [8] | max response [10] -0.929% | Potency [16] | Potency [11] | Potency [14] | Potency [12] | Potency [13] | Potency [18]

CCCCCCCCCCCc1ccccc1
inactive: Potency [1] | Potency [2] | Potency [3] | Potency [4] | Potency [5] | Potency [6] | Potency [7] | Potency [15] | Potency [8] | Potency [9] | max response [10] -1.2% | Potency [16] | Potency [17] | Potency [14] | Potency [12] | Potency [18]

O=C1c2ccccc2S(=O)(=O)N1CCCCN1CCN(c2ncccn2)CC1
inactive: Potency [1] | Potency [2] | Potency [3] | Potency [4] | Potency [5] | Potency [6] | Potency [7] | Potency [15] | Potency [8] | Potency [9] | max response [10] -0.801% | Potency [16] | Potency [11] | Potency [17] | Potency [14] | Potency [12] | Potency [13] | Potency [18]

C=CC1CC2C=CC1C2 (stereo unspecified)
inactive: Potency [1] | Potency [2] | Potency [3] | Potency [4] | Potency [5] | Potency [6] | Potency [7] | Potency [15] | Potency [8] | Potency [9] | max response [10] 2.72% | Potency [16] | Potency [11] | Potency [17] | Potency [14] | Potency [12] | Potency [18]

CCOC(=O)c1cccnc1
inactive: Potency [1] | Potency [2] | Potency [3] | Potency [4] | Potency [5] | Potency [6] | Potency [7] | Potency [15] | Potency [8] | Potency [9] | max response [10] 1.88% | Potency [16] | Potency [11] | Potency [17] | Potency [12] | Potency [18]

CCCCC1=NC2(CCCC2)C(=O)N1Cc1ccc(-c2ccccc2-c2nn[nH]n2)cc1
inactive: Potency [1] | Potency [2] | Potency [3] | Potency [4] | Potency [5] | Potency [6] | Potency [7] | Potency [15] | Potency [8] | Potency [9] | max response [10] -1.18% | Potency [16] | Potency [11] | Potency [17] | Potency [14] | Potency [12] | Potency [13]
